PTHR1 ag: PTHR1 (human) receptor agonism. Q03431. HEK293 GP2 PTHR1 cells, GloSensor cAMP luminescence, 1 h. Potency, µM (highest dose often 115 µM), without a hit: top-dose activation, most hits filed as activators. 410,000 tested, 0.075% active; also: potency is read from the fitted curve at half-maximal effect; nearly all actives have a fitted effect of over 55% in size
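HEK-293-derived GP2 cells expressing PTHR1 and a GloSensor cAMP reporter, 3,000/well, plated overnight, given luciferin plus IBMX (each 0.5 mM as added) for 1 h at 37 °C, then compound for 1 h at 37 °C. Luminescence was read after 15 min at room temperature.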
GLP-1R inv ag: acts as inverse agonist at human GLP-1 receptor; HEK293 GLP-1R CRE-luciferase, luminescence, 24 h; GLP-1R form is constitutively active; AID 624417; P43220; Potency, µM (doses to about 38.3 µM), for the others: at the highest dose activity change, negative = inhibition, usual class: inhibitors; 410,000 tested, 1.6% active; also: potency is read from the fitted curve at half-maximal effect; % is scaled to controls: 0 for no effect and ±100 for the full control effect; nearly all actives have a fitted effect of over 55% in size
Target sequence (P43220 whole entry, looked up): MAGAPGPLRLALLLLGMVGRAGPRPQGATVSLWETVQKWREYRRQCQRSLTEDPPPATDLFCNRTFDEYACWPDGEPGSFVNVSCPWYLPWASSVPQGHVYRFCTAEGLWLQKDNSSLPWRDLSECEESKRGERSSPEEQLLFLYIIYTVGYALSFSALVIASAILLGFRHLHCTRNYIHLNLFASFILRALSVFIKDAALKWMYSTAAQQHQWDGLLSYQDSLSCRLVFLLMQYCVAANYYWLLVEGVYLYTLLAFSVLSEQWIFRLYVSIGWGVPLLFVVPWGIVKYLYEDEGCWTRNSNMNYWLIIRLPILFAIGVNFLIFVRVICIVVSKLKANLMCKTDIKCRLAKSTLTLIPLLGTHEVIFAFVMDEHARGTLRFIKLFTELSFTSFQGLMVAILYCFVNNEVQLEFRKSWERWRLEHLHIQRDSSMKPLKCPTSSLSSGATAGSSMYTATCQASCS
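Inverse agonism was detected as reduced cAMP-driven luciferase luminescence after 24 h compound treatment. The cells were HEK293 clones expressing constitutively active human GLP-1R with the reporter. Reporter-only and GPR119 cell lines served as counterscreen controls.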
GLP1R ag: GLP-1 receptor (human) agonism; 380,000 tested, 0.007% active; AID 624172; HEK293 GLP-1R CRE-luciferase, luminescence, 4-6 h; cells express a hypersensitive GLP-1R form; Potency, µM (highest dose often 45.6 µM), without a hit: at the top dose activation, most hits filed as activators; P43220; also: potency is read from the fitted curve at half-maximal effect; % of control where 0% means no effect
IDH1 R132H inh: blocks human mutant IDH1 R132H enzyme | O75874 | IDH1-R132H enzyme, NADPH consumption, diaphorase/resazurin fluorescence | Potency, µM (titrated, usually from 76.6 µM), inactives show at the top dose activity change, negative = inhibition, most hits filed as inhibitors | 390,000 tested, 0.093% active; also: potency is read from the fitted curve at half-maximal effect; % is scaled to controls: 0 for no effect and ±100 for the full control effect; nearly all actives have a fitted effect of over 65% in size
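IDH1-R132H (0.5 ug/mL dispensed) in pH 7.5 Tris buffer was preincubated 30 min with compound, then given a substrate mix of 0.016 mM NADPH and 2 mM alpha-KG for 80 min at room temperature; remaining NADPH was read by diaphorase/resazurin fluorescence.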
HEK293 tox: cytotoxicity counter-screen for GLP-1 receptor inverse agonists; AID 624418; 410,000 tested, 0.13% active; HEK293 cAMP-luciferase reporter cells, luminescence, 24 h; Potency, µM (series often up to 38.3 µM), for inactives: at the highest dose activity change, negative = inhibition, actives largely listed as inhibitors;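 also: loss of luciferase light is scored as toxicity; potency is read from the fitted curve at half-maximal effect; % is scaled to controls: 0 for no effect and ±100 for the full control effect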
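To flag toxic compounds, the library was rerun on cells for 24 hr at 37 deg C and 5% CO2. Viability-linked luminescence was captured 12 min after adding luciferase detection reagent.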
LDHA block: inhibitors of human lactate dehydrogenase A | activity change, % (values are at about 110 or 230 µM) | purified LDHA, NADH/diaphorase-resazurin fluorescence; active compounds read low | 480,000 tested, 0.15% active; in the data active = activity change below about -30%; inconclusive = mostly about -25% to -30%;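 also: plate controls were DMSO wells for no effect and wells without enzyme for full effect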
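Enzyme activity of human lactate dehydrogenase 5 (2 nM; 0.06 mM NADH, 0.2 mM pyruvate, 5 min, RT) is measured via a resazurin/diaphorase fluorescence readout of residual NADH.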
Starred values were filed as active, the others as inactive; i = inactive; ? = inconclusive; . = not tested or not shown; [ ] = remark or other dose. Shown are actives, neighbours in structure and some others; about 1.7% of the full set was active somewhere. Unless noted, calls follow the shape of the dose curve; as a rule, active = well fitted curve in the direction sought with a large enough effect; inconclusive = small, poorly fitted or top-dose-only effect, or another doubt; inactive = no such curve, though single readings can be large; an effect the other way counts as inactive or inconclusive.

SMILES | PTHR1 ag | GLP-1R inv ag | GLP1R ag | IDH1 R132H inh | HEK293 tox | LDHA block
Cc1ccc(NC(=O)c2cn(-c3ccccc3)nc2-c2ccccc2)cc1 | 7% | ? | . | -1% | 6% | -10
O=C(Cc1cccc(C(F)(F)F)c1)NCc1ccc(CN2CCCCC2)cc1 | . | . | . | . | . | 7
Nc1nccnc1C(=O)NCCNC(=O)c1ccc(Cl)c(Cl)c1 | . | . | . | . | . | 14
CCC1CN(C(=O)Nc2cccc3c2CCCC3)c2cc(C)ccc2O1 (stereo unspecified) | -3% | ? | . | -6% | 21% | 7
CCc1ccc(/C=N/NC(=S)NCCc2ccccc2)cc1 | -3%[57.5 µM] | ? | 7% | -3% | ? | -8
COCCCNC(=O)CSc1ccc(C)cc1C | . | . | . | . | . | 2
COc1ccc(N2CCC(CNC(=O)Nc3ccc(C)c(C)c3)C2)cc1 (stereo unspecified) | -61% | 6.3µM* | -1% | 7% | 3% | 9
Cc1ccc2nc(-c3ccc(NC(=S)NC4CC(C)(C)NC(C)(C)C4)cc3)sc2c1 | -27% | 5µM* | 5% | 3% | ? | 0
Cc1ccc(N(CC(=O)N2CCc3ccccc32)S(=O)(=O)c2cccs2)cc1 | i | 10µM* | 0% | 2% | 4% | 3
CC(C)n1ncc2c(C(=O)Nc3cccc(C#N)c3)cc(C3CC3)nc21 | -32% | 8.9µM* | -1% | 4% | 22% | -1
CCN1C(=O)[C@H]2[C@@H](c3ccc(C(F)(F)F)cc3)N[C@]3(CCCN(Cc4ccc(Cl)cc4)C3=O)[C@H]2C1=O | -20% | 10µM* | -5% | 5% | 5% | -2
COc1cc(NS(=O)(=O)c2ccc(OC)c(C)c2C)c(OC)cc1Cl | -2%[57.5 µM] | 4µM* | 2% | 10% | -22% | 1
COc1cc(OC)c(OC)cc1CN1CCN(Cc2ccc(SC)cc2)CC1 | -34% | ? | 0% | 5% | 3% | -30*
c1ccc(CN2CCC(Nc3nc(-c4cccs4)nc4ccccc34)CC2)cc1 | i | 7.1µM* | -4% | 4% | ? | -3
COc1ccc(C2CC(=O)N(Cc3ccc(F)cc3)c3ccccc3S2)cc1OC (stereo unspecified) | -29% | 16% | -6% | 7% | 3% | 0
Cc1[nH]n(-c2ccccc2)c(=O)c1/C=N/NC(=O)c1cccc(F)c1 | -36% | 7.9µM* | 0% | 6% | -16% | 1
N=c1c2c(-c3ccccc3)c(-c3ccccc3)n(Cc3ccco3)c2ncn1CCO | i | ? | -11% | 2% | 7.9µM* | -4
Cc1ccc(CN2CCN(CCCn3cnc4c(OCc5ccccc5)ncnc43)CC2)cc1 | -43% | 8.9µM* | -3% | -2% | -19% | -6
COC(=O)CNC(c1ccccc1)c1cc(Br)ccc1NC(=O)OCc1ccccc1 (stereo unspecified) | -6% | 4µM* | -3% | 5% | 5% | -7
CCn1c2ccccc2c2cc(NC(=O)N3CCCCC3)ccc21 | -25% | 10µM* | 17% | -3% | -8% | 5
CC1CCCC/C1=N/Nc1ccc([N+](=O)[O-])cc1[N+](=O)[O-] (stereo unspecified) | -9%[57.5 µM] | 10% | 6% | 4% | 7% | 2
C=CCNC(=S)Nc1cc(C)ccn1 | -7% | 10µM* | 6% | 2% | ? | -2
CCNc1c(NC(=O)NC2(CC(=O)OCC)CCCCC2)c(=O)oc2ccccc12 | . | . | . | . | . | -9
Cc1nc([N+](=O)[O-])c(Br)n1Cc1ccc(Cl)c(Cl)c1 | -54% | 10µM* | 1% | ? | 10µM* | -2
CN(Cc1ccccc1)C(=O)COc1ccc2c(=O)c(-c3ccc(Cl)cc3)coc2c1 | . | . | . | . | . | 5
